Reference: the supplement of paper PMC11732987, “Enantioselective OTUD7B fragment discovery through chemoproteomics screening and high-throughput optimisation” (Communications Chemistry, 2025)

molecular target: COPS5 (UniProt Q92905); experiment: log2 ratio of Biotin-Ahx-Ub-VS probe labelling (fragment/DMSO); higher = less target engagement (more negative = stronger competition), active = hit call of the paper (q ≤ 0.05, log2 ratio ≤ -1); settings: compound concentration: 200 uM; treatment time: 3 h
Experimental: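 Competitive ABPP in HEK293T cell lysate. Lysates were treated with each chloroacetamide fragment at 200 µM for 3 h, then with Biotin-Ahx-Ub-VS (0.5 µM, 1 h), NeutrAvidin-enriched and analysed by diaPASEF LC-MS/MS. Protein LFQ was median-normalised; average log2 ratio is fragment/DMSO from an unpaired t-test (n=3 treated, n=44 DMSO). Hits: q ≤ 0.05, log2 ratio ≤ -1, unique peptides ≥ 2.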

Chain of COPS5 (Q92905 whole entry, looked up, the tested form may be a part): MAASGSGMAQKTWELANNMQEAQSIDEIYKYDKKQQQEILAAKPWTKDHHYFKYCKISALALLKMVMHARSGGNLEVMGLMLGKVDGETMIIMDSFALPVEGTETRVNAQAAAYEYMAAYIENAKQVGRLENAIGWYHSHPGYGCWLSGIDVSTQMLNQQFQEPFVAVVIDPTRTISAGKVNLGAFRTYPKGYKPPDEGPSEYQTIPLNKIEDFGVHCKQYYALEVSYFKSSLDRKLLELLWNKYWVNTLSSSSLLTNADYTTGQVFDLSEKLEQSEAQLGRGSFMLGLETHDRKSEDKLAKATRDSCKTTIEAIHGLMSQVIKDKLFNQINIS

log2 ratio of Biotin-Ahx-Ub-VS probe labelling, inactive:
O=C(CCl)NCc1ccc2c(c1)OCO2 0.119
Cc1ccc(CC(NC(=O)CCl)c2ccccn2)cc1.Cl (stereo not given) -0.0198
Cc1ccc(N(C(=O)CCl)C2C=CS(=O)(=O)C2)cc1 (stereo not given) -0.235
O=C(CCl)NCc1cccc(N2CCCC2=O)c1 -0.0124
Cl.O=C(CCl)NCCc1ncc(F)cc1F 0.213
O=C(CCl)N1CCC(c2ccn[nH]2)C1 (stereo not given) 0.121
Cc1ccc(C)c(Oc2ccc(CNC(=O)CCl)cn2)c1.Cl -0.0158
O=C(CCl)NC(Cn1ccccc1=O)c1ccccc1 (stereo not given) 0.168
O=C(CCl)N1CCC(c2noc3cc(F)ccc23)CC1 0.00234
CCc1c[nH]c(CNC(=O)CCl)n1.Cl -0.182
Cl.O=C(CCl)N1CCCC(c2ncc[nH]2)C1 (stereo not given) 0.0747
O=C(CCl)NC1CCCCNC1=O (stereo not given) 0.0739
Cc1ccc(-c2nnc(C)[nH]2)c(NC(=O)CCl)c1 0.151
O=C(CCl)N1CCCC2CCCCC21 (stereo not given) -0.175
COCC[C@@H](NC(=O)CCl)c1ccccc1 0.222
O=C(CCl)Nc1nnc(CC(F)(F)F)o1 0.149
Cc1cccc(NC(=O)CCl)c1C -0.347
O=C(CCl)N1CCOCCC1c1ccccc1 (stereo not given) -0.0175
O=C(CCl)N1CCc2sccc2C1 -0.455
O=C(CCl)NC1CCS(=O)(=O)c2ccccc21 (stereo not given) 0.159
Cc1cc(C2CCCN2C(=O)CCl)nn1C.Cl (stereo not given) 0.0127
NC(=O)C(Cc1ccccc1)NC(=O)CCl (stereo not given) 0.0263
CS(=O)(=O)N1CCCN(C(=O)CCl)CC1 0.193
O=C(CCl)NCCc1ccc(F)cc1 0.0919
O=C(CCl)N1CCOCC1C1CC1 (stereo not given) 0.143
CC(NC(=O)CCl)c1cc2n(n1)CCCC2.Cl (stereo not given) -0.394
Cl.Cn1c(CNC(=O)CCl)nc2cccnc21 0.0916
CS(=O)(=O)c1ccc(NC(=O)CCl)cc1 0.0438
Cc1ccc(N2CCC(NC(=O)CCl)C2=O)cc1 (stereo not given) -0.0995
CC(NC(=O)CCl)c1cnn(C2CC2)c1 (stereo not given) -0.244
COc1cc(Cl)c(C)cc1NC(=O)CCl -0.0677
Cl.O=C(CCl)N[C@H]1C[C@@H](n2cccn2)C1 -0.0476
CN1C(=O)c2ccc(NC(=O)CCl)cc2C1=O -0.249
Cc1cccc(N(CCC#N)C(=O)CCl)c1C -0.0126
O=C(CCl)N(C1CCCC1)C1CCS(=O)(=O)C1 (stereo not given) -0.0682
CC1Cc2ccccc2N1C(=O)CCl (stereo not given) 0.169
C/C(=C\CNC(=O)CCl)c1cnn(C)c1.Cl -0.0819
Cc1ccc(N(CCC#N)C(=O)CCl)cc1C 0.127
O=C(CCl)NCCC1=CCCCC1 0.0168
O=C(CCl)Nc1ccc(N2CCCC2=O)cc1 0.31
